Experimental data reported in PubChem BioAssay AID1159580 (chemical genetic matrix, 2015).
“And” between values parts separate entries of the source, which are not always exact repeats. Equal values may be shown once. Among all 5,500 compounds or so, about 2,000 (36%) were called active. Inconclusive results (about 18%) are left out. Rule as the data show it: active = normalized growth mostly below about 0.91 (no sharp cut-off); inconclusive = no clear call, values can overlap the other calls; inactive = mostly above about 0.92. Some of the results follow.

Experiment: chemical genetic growth profiling, strain panel (AID 1159580);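 also: tested at 20 µM; growth read once vehicle control cultures reached saturation at 30 °C; 1 = growth at the plate median or of vehicle wells; lower values mean less growth of the strain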
Settings: S. cerevisiae deletion strains, growth OD

Measured: normalized growth

COc1cccc(OC)c1C(=O)N[C@@H]1C(=O)N2[C@@H]1SC(C)(C)[C@@H]2C(=O)O
inactive: locus YAL013W, strain DEP1, hits give low values 0.994 | locus YAL021C, strain ccr4, hits give low values 1.01 | locus YAL026C, strain drs2, hits give low values 1.01 | locus YAL030W, strain snc1, hits give low values 0.997 | locus YBL061C, strain skt5, hits give low values 0.998 | locus YBR009C, strain hhf1, hits give low values 0.997 | locus YBR021W, strain FUR4, hits give low values 1.01 | locus YBR023C, strain chs3, hits give low values 0.988 | locus YBR171W, strain sec66, hits give low values 0.987 | locus YBR229C, strain ROT2, hits give low values 1.01 | locus YBR231C, strain swc5, hits give low values 0.984 | locus YBR279W, strain paf1, hits give low values 1 | locus YCL011C, strain gbp2, hits give low values 1.01 | locus YCL016C, strain dcc1, hits give low values 1 | locus YCL029C, strain bik1, hits give low values 0.99 | locus YCL069W, strain vba3, hits give low values 1 | locus YCR088W, strain abp1, hits give low values 0.996 | locus YDL005C, strain med2, hits give low values 0.991 | locus YDL035C, strain GPR1, hits give low values 1 | locus YDL040C, strain nat1, hits give low values 0.995 | locus YDL074C, strain BRE1, hits give low values 1.03 | locus YDL101C, strain DUN1, hits give low values 1 | locus YDL134C, strain PPH21, hits give low values 1.01 | locus YDL185W, strain tfp1, hits give low values 0.967 | locus YDL192W, strain arf1, hits give low values 0.988 | locus YDR001C, strain nth1, hits give low values 1 | locus YDR069C, strain doa4, hits give low values 1.01 | locus YDR101C, strain arx1, hits give low values 0.997 | locus YDR137W, strain rgp1, hits give low values 1.03 | locus YDR150W, strain NUM1, hits give low values 0.983 | locus YDR159W, strain sac3, hits give low values 0.988 | locus YDR162C, strain NBP2, hits give low values 0.979 | locus YDR195W, strain ref2 0.979 | locus YDR297W, strain sur2, hits give low values 1 | locus YDR318W, strain mcm21, hits give low values 0.987 | locus YDR334W, strain swr1, hits give low values 0.995 | locus YDR335W, strain msn5, hits give low values 0.998 | locus YDR388W, hits give low values 1 | locus YDR392W, strain spt3, hits give low values 0.998 | locus YDR502C, strain sam2, hits give low values 0.995 | locus YEL003W, strain gim4, hits give low values 1 | locus YEL037C, strain rad23, hits give low values 0.997 | locus YEL061C, strain CIN8 (second series), hits give low values 0.996 | locus YEL061C, strain CIN8, hits give low values 0.986 | locus YER015W, strain faa2, hits give low values 1 | locus YER016W, strain bim1, hits give low values 0.997 | locus YER110C, hits give low values 0.991 | locus YER111C, strain swi4, hits give low values 0.995 | locus YER155C, strain BEM2 (second series), hits give low values 0.966 | locus YER155C, strain BEM2, hits give low values 1.01 | locus YER167W, strain BCK2, hits give low values 0.999 | locus YFR010W, strain ubp6, hits give low values 0.989 | locus YGL078C, strain dbp3, hits give low values 0.991 | locus YGL086W, strain mad1, hits give low values 0.994 | locus YGL167C, strain pmr1, hits give low values 0.99 | locus YGL173C, strain kem1, hits give low values 0.977 | locus YGL227W, strain vid30, hits give low values 0.992 | locus YGL240W, strain doc1, hits give low values 1 | locus YGL248W, strain PDE1, hits give low values 1.01 | locus YGL253W, strain hxk2, hits give low values 1.01 | locus YGR078C, strain PAC10, hits give low values 1 | locus YGR135W, strain pre9, hits give low values 1 | locus YGR229C, strain SMI1, hits give low values 1.02 | locus YGR252W, strain gcn5, hits give low values 1.05 | locus YHR013C, strain ard1, hits give low values 1.01 | locus YHR027C, strain rpn1, hits give low values 1 | locus YHR030C, strain SLT2, hits give low values 0.993 and 1.03 | locus YHR079C, strain IRE1 (second series), hits give low values 0.991 | locus YHR079C, strain IRE1, hits give low values 1.01 | locus YHR094C, strain hxt1, hits give low values 0.982 | locus YHR129C, strain ARP1, hits give low values 1 | locus YHR142W, strain chs7, hits give low values 0.98 | locus YHR200W, strain rpn10, hits give low values 0.98 | locus YIL066C, strain RNR3, hits give low values 1.01 | locus YIL073C, strain SPO22, hits give low values 0.991 | locus YIL125W, strain kgd1, hits give low values 0.988 | locus YIR030C, strain dcg1, hits give low values 0.992 | locus YJL092W, strain hpr5, hits give low values 0.987 | locus YJL095W, strain BCK1 (second series), hits give low values 0.998 | locus YJL095W, strain BCK1, hits give low values 1.01 and 1.02 | locus YJL115W, strain asf1, hits give low values 0.999 | locus YJL129C, strain trk1, hits give low values 0.98 | locus YJL134W, strain LCB3, hits give low values 0.998 | locus YJL154C, strain vps35, hits give low values 0.993 | locus YJL164C, strain tpk1, hits give low values 0.994 | locus YJL166W, strain qcr8, hits give low values 0.97 | locus YJL168C, strain set2, hits give low values 0.988 | locus YJL187C, strain SWE1 (second series), hits give low values 1.01 | locus YJR043C, strain POL32, hits give low values 0.993
